# Measurements from publication PMC7826789 (International Journal of Molecular Sciences, 2021).
# Tests used:
# Conditions in all cases: Compound Concentration (nM):1000
# CAMK2G = test system: CAMK2G
# CAMK4 = test system: CAMK4
# CAMKK1 = test system: CAMKK1
# CAMKK2 = test system: CAMKK2
# CASK = test system: CASK
# CDC2L1 = test system: T1, CDC2L1
# T1 construct: gene CDK11B
# CDC2L2 = test system: CDC2L2
# CDC2L5 = test system: T2, CDC2L5
# T2 construct: gene CDK13
# CDK11 = test system: T3, CDK11
# T3 construct: gene CDK19
# CDK2 = test system: CDK2
# CDK3 = test system: CDK3
# CDK4-cyclinD1 = test system: CDK4-cyclinD1
# CDK4-cyclinD3 = test system: CDK4-cyclinD3
# CDK4 = test system: CDK4
# CDK5 = test system: CDK5
# CDK7 = test system: CDK7
# CDK8 = test system: CDK8
# CDK9 = test system: CDK9
# CDKL1 = test system: CDKL1
# CDKL2 = test system: CDKL2
# 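Further: KINOMEscan scanMAX binding as percent activity remaining versus control; lower means stronger binding.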
Compound,Percent Control (CAMK2G) [%],Percent Control (CAMK4) [%],Percent Control (CAMKK1) [%],Percent Control (CAMKK2) [%],Percent Control (CASK) [%],Percent Control (CDC2L1) [%],Percent Control (CDC2L2) [%],Percent Control (CDC2L5) [%],Percent Control (CDK11) [%],Percent Control (CDK2) [%],Percent Control (CDK3) [%],Percent Control (CDK4-cyclinD1) [%],Percent Control (CDK4-cyclinD3) [%],Percent Control (CDK4) [%],Percent Control (CDK5) [%],Percent Control (CDK7) [%],Percent Control (CDK8) [%],Percent Control (CDK9) [%],Percent Control (CDKL1) [%],Percent Control (CDKL2) [%]
C/C(Nc1ccc(S(N)(=O)=O)cc1)=C1/C(=O)Nc2ccccc21 [GW335962X],95,100,76,82,87,100,81,65,100,87,100,29,64,100,100,74,78,100,85,82
Cc1cc(O)cc(C)c1/C=C/c1cncc(C(N)=O)c1 [GW435821X],100,100,100,100,77,100,97,100,100,100,100,97,100,100,100,100,72,100,100,100
Cl.O=C(O[C@H]1CN[C@H](C#Cc2cc3ncnc(Nc4ccc5c(cnn5Cc5ccccc5)c4)c3s2)C1)N1CCOCC1 [GSK200398A],96,100,87,86,100,87,100,97,92,97,100,68,100,100,100,78,84,87,88,92
CCn1c(-c2nonc2N)nc2c(C#CC(C)(C)O)nc(OCCNC)cc21.Cl [GSK949675],100,100,100,100,100,100,100,100,100,100,100,100,92,100,85,88,100,100,90,100
COc1cc2ncn(-c3cc(O[C@H](C)c4ccccc4Cl)c(C(N)=O)s3)c2cc1OC [GSK237701A],88,100,92,43,88,100,97,75,84,,100,81,100,86,100,76,48,100,94,86
Cl.O=S1CCN(Cc2ccc(-c3ccc4ncnc(Nc5ccc(OCc6ccccc6)c(F)c5)c4c3)o2)CC1 [GW576924A],100,100,100,100,100,100,100,100,100,100,100,100,100,100,100,100,86,100,100,100
CC1=C(C(=O)Nc2ccc3[nH]ncc3c2)C(c2ccc(Cl)c(Cl)c2)CC(=O)N1 (stereo not drawn) [GSK299115A],95,100,95,85,96,100,96,77,91,100,100,74,100,80,100,83,47,100,96,80
COc1ccc2[nH]c3c4[nH]c5ccc(OC)cc5c4c4c(c3c2c1)C(=O)NC4=O [GW296115X],80,98,78,74,100,90,91,100,100,93,100,82,74,100,75,56,87,58,75,92
COc1cc2ncnc(Nc3ccc4c(cnn4Cc4ccccc4)c3)c2cc1OC.Cl [GW282449A],100,100,100,100,93,100,100,100,100,100,100,100,100,100,100,100,100,100,100,95
COc1cc(N2CCN(C(C)C)CC2)ccc1Nc1nc(Nc2ccc(F)cc2C(=O)NC[C@@H](O)CO)c2cc[nH]c2n1 [GSK1392956A],90,57,79,45,78,100,100,64,91,86,100,85,100,89,100,93,100,100,100,100
CC1=C(C(=O)Nc2ccc3[nH]ncc3c2)C(c2ccc3ccccc3c2)CC(=O)N1 (stereo not drawn) [GSK270822A],79,100,70,69,86,100,90,85,90,100,99,63,94,94,100,88,71,100,91,93
NS(=O)(=O)c1ccc(N/N=C2\C(=O)Nc3ccc(C(=O)NCc4ccncc4)cc32)cc1 [GW300657X],82,100,45,65,78,100,82,24,100,39,66,13,12,84,77,13,75,100,46,99
Cl.O=C(Nc1ccc(Oc2ccc3[nH]c(NC(=O)c4ccccc4)nc3c2)cc1)Nc1cc(C(F)(F)F)ccc1F [GW709042A],100,100,100,100,93,92,100,100,23,100,100,92,100,84,100,32,54,81,92,69
COc1cccc(-c2c[nH]c3c(N/N=C/c4ccncc4)ncnc23)c1 [GW814408X],100,100,100,95,44,81,53,87,100,62,67,26,25,100,82,2.2,100,65,15,26
COc1ccc2c(-c3ccnc(Nc4cccc(OC(F)(F)F)c4)n3)cnn2n1 [GW810372X],100,100,91,81,96,100,100,100,100,100,100,90,74,83,100,61,90,97,77,18
COC(=O)Nc1nc2ccc(Oc3ccc(NC(=O)Nc4cc(C(F)(F)F)ccc4F)cc3)cc2s1.Cl [GW693917A],100,100,100,100,93,98,78,19,5.3,65,100,96,90,100,100,9.3,20,86,73,0
NS(=O)(=O)c1ccc(Nc2ncc(-c3ccccc3)o2)cc1 [GW572399X],100,100,100,100,94,100,100,26,100,100,100,60,88,95,100,21,93,100,80,65
COc1cc(C=NNc2ncnc3c2cnn3-c2ccccc2)ccc1O [GW513184X],100,100,100,100,64,100,100,96,100,66,97,89,81,100,64,4,100,100,80,22
CN1CCN(C(=O)c2ccc(NC(=O)Nc3ccc(N(C)c4ccnc(Nc5ccc(CS(C)(=O)=O)cc5)n4)cc3)cc2)CC1.Cl [GW830263A],100,100,28,100,85,67,51,13,100,87,100,77,89,83,91,61,85,69,73,1.7
O=C(Nc1n[nH]c2nc(-c3ccc(O)cc3)c(Br)cc12)C1CC1 [SB-725317],100,100,100,100,100,100,100,90,100,51,16,2.5,4.4,100,100,19,100,95,98,60
